Values joined by “and” are separate entries in the source; they are usually repeats but may differ in a detail not shown here. Identical values can stand only once. Measured potencies and affinities stand elsewhere.

For test [1], the system named is Klebsiella pneumoniae. To be noted: Concentration 32 ug.mL-1; ASSAY_TEST Inhibition of Bacterial Growth; detection method Absorption (OD600); MEDIA CAMHB; plate type 384well; NBS; CORNING #3640; time 18 hr.
The test system of test [2] is Candida albicans. To be noted: 32 ug/mL.
The test system of test [3] is Cryptococcus neoformans. To be noted: Concentration 32 ug.mL-1; ASSAY_TEST Inhibition of Fungal Growth; detection method Resazurin; Absorption (OD600-OD570); plate type 384well; NBS; CORNING #3640. Background: The colour change of resazurin is a common sign of viable cells or microbes.

Usually Inhibition stands for the relative decrease from the control value, in per cent. Regarding `CCOC(=O)c1cc2cc(OCc3ccccc3)ccc2[nH]1`, the Inhibition was 6.66% in test [1], 1.86% in test [2] and -3.27% in test [3].

With `Cc1nn(-c2ccccc2)c2ncn3nc(-c4ccccc4)nc3c12`, the values for the Inhibition in test [1], in test [2] and in test [3] were 14.39%, 1.63% and -1.31%, respectively.

Turning to `N#Cc1cc2c(N)n[nH]c2nc1N`, the Inhibition in test [1] was 6.95%; in test [2], 0.04%; in test [3], -4.92%.

`COc1ccc2c(c1)cc(/C=C/[N+](=O)[O-])n2C`: the figures for the Inhibition in test [1], in test [2] and in test [3] were 9.01%, 2.82% and 4.17%, respectively.

Regarding `Cn1c(CNNC(=O)c2ccco2)cc2ccccc21`, the Inhibition was -22.42% in test [1], 1.4% in test [2] and -3.17% in test [3].

In the case of `COc1cc(CCC(N)=O)ccc1O`, the Inhibition was 11.33% in test [1], -0.74% in test [2] and -2.02% in test [3].

For `CN1C/C(=C\Cl)n2c1c(C#N)c(-c1ccccc1)c(C#N)c2=O`, the Inhibition in test [1] is 4.05%; in test [2], 3.56%; in test [3], -47.27%.

For `Cl.ClCCCCN1CCCCC1`, the figures for the Inhibition in test [1], in test [2] and in test [3] were -0.73%, -0.33% and -8.6%, respectively.

For the molecule `Cc1ccc(CNNC(=O)c2c[nH]c3ccccc23)cc1`, the results for the Inhibition in test [1], in test [2] and in test [3] were 5.46%, -1.04% and -5.03%, respectively.

As for `Cn1c(C(=O)O)cc2cc(OCCCC3CCN(Cc4ccccc4)CC3)ccc21`, the Inhibition in test [1] was 12.92%; in test [2] it was 6.79%; in test [3], -100.02%.

Regarding `CNCc1cc2cc(OCc3ccccc3)ccc2n1C.Cl`, the Inhibition in test [1] is 14.91%; in test [2], -0.02%; in test [3], 0.75%.

As to `C=C1CN(Cc2ccccc2)c2c(C#N)c(-c3ccccc3)c(C#N)c(=N)n21`, the Inhibition in test [1] is 17.58%; in test [2], 2.82%; in test [3] it was -53.83%.

Regarding `CSC1=NC(=Cc2cn(C)c3ccccc23)C(=O)N1C`, the Inhibition in test [1] was -7.62%; in test [2], 1.89%; in test [3] it was -7.7%.

Take `N#Cc1c(-c2cccc([N+](=O)[O-])c2)c2ccc3ccccc3c2oc1=O`: the Inhibition in test [2] was 4.25% and -0.04% and 3.33%.

With `COc1ccc(/C=C2/N=C(c3ccccc3)OC2=O)cc1OC`, the Inhibition is -24.56% in test [1], -0.31% in test [2] and -8.84% in test [3].

Consider `N#CC1=C(N)Oc2ccc3ccccc3c2C1c1cccc([N+](=O)[O-])c1` (stereo unspecified), for which the Inhibition in test [1] is 6.14%; in test [2], 10.7%; in test [3], -44.61%.

Consider `C#CCN(C)Cc1cc2cc(OC)ccc2n1C`, for which the Inhibition is 12.36% in test [1], 5.35% in test [2] and -77.43% in test [3].

Consider `N#Cc1cc(C#N)c(N2CCCC2)nc1N1CCCC1`, for which the Inhibition in test [1] is 22.43%; in test [2], -0.31%; in test [3], -5.24%.

As to `CC1=C(C(=O)O[C@@H]2C[C@@]3(C)CC[C@H]2C3(C)C)C(c2ccccc2)C(C#N)=C(N)O1` (stereo partly specified), the results for the Inhibition in test [1], in test [2] and in test [3] were -1.66%, 15.2% and -2.45%, respectively.

In the case of `CN1C/C(=C\Br)n2c1c(C#N)cc(C#N)c2=O`, the Inhibition in test [1] was 4.89%; in test [2] it was 3.61%; in test [3] it was -48.49%.

Consider `CCOC(=O)C1=C(C)Oc2nc3c(c(N)c2C1c1ccccc1OC)CCC3` (stereo unspecified), for which the Inhibition in test [1] was 16.69%; in test [2], -0.7%; in test [3], -2.56%.

Turning to `COc1cccc(C2c3c(ccc4ccccc34)OC(=NBr)C2(Br)C#N)c1` (stereo unspecified), the Inhibition in test [1] is 33.1%; in test [2] it was 26.4%; in test [3], -22.56%.

`OCc1cc2ccccc2[nH]1`: the Inhibition was 6.48% in test [1], 2.35% in test [2] and -4.31% in test [3].

Take `CCOC(=O)/C(C#N)=C\c1ccc([N+](=O)[O-])cc1`: the Inhibition was 10.6% in test [1], 5.79% in test [2] and -3.2% in test [3].

For the molecule `CNC(=O)c1cc2cc(OC)ccc2[nH]1`, the Inhibition was 17.99% in test [1], -0.84% in test [2] and -6.03% in test [3].

On to `N#CC1=C(N)Oc2c(ccc3ccccc23)C1c1cccc([N+](=O)[O-])c1` (stereo unspecified), for which the Inhibition in test [1] was 11.95%; in test [2], 2.35%; in test [3], -36.01%.

Take `O=C(Cc1cccc2ccccc12)N/N=C/c1c[nH]c2ccccc12`: the Inhibition in test [1] is 10.96%; in test [2] it was 1.2%; in test [3] it was -4.19%.

With `N#Cc1cc(C#N)c(Cl)nc1Cl`, the figures for the Inhibition in test [1], in test [2] and in test [3] were 2.35%, 33.1% and 24.8%, respectively.

Take `Cn1cc(/C=C2\NC(=S)NC2=O)c2ccccc21`: the Inhibition in test [1] was 6.37%; in test [2], -0.01%; in test [3], -4.32%.

On to `CC(=O)/C=C/C1CCN(Cc2ccccc2)CC1`, for which the results for the Inhibition in test [1], in test [2] and in test [3] were 7.64%, 0.43% and -60.96%, respectively.

Consider `Cn1c(CNNC(=O)Cc2cccc3ccccc23)cc2ccccc21`, for which the Inhibition in test [1] was 2.56%; in test [2], -0.25%; in test [3] it was -2.04%.

In the case of `Cc1cnc(NC(=O)OC(C)(C)C)c(Br)c1`, the figures for the Inhibition in test [1], in test [2] and in test [3] were 17.7%, -0.1% and -60.78%, respectively.

With `N#Cc1c(N)nc(N2CCCCC2)c(C#N)c1-c1ccccc1`, the Inhibition was 2.6% in test [1], 1.97% in test [2] and -31.47% in test [3].

Take `CC(=O)NC(=Cc1ccccc1)C(=O)O`: the Inhibition in test [1] is 19.96%; in test [2] it was 2.49%; in test [3] it was -0.91%.

As for `NC1(C(=O)O)CC1c1ccc2c(c1)OCO2` (stereo unspecified), the figures for the Inhibition in test [1], in test [2] and in test [3] were 1.95%, -1.13% and -2.53%, respectively.

On to `N#CC1(Br)C(=NBr)Oc2ccc3ccccc3c2C1c1ccccc1[N+](=O)[O-]` (stereo unspecified), for which the Inhibition was 5.57% in test [1], 4.94% in test [2] and -80.32% in test [3].

Source of the values: ChEMBL document CHEMBL4513135, “CO-ADD screening of IQOG CSIS (Spain) compounds”.
